Data from article PMC7862700, “An all-to-all approach to the identification of sequence-specific readers for epigenetic DNA modifications on cytosine”.

Tests used:
Assay in all cases: DAPPL (digital affinity profiling via proximity ligation, sequencing); 10 mM Tris-HCl pH 7.5, 50 mM NaCl, 1 mM DTT, 4% glycerol, room temperature, 30 min; GST-TFs on glutathione beads, 16-mer random dsDNA library, 0.1% formaldehyde crosslink after washing; high values mean tight binding
Details in all cases: protein: recombinant; tags: N-terminal GST; dsDNA, one strand shown
FLI1 = biological target: T1, FLI1 (Homo sapiens, UniProt Q01543 1-452)
T1 sequence: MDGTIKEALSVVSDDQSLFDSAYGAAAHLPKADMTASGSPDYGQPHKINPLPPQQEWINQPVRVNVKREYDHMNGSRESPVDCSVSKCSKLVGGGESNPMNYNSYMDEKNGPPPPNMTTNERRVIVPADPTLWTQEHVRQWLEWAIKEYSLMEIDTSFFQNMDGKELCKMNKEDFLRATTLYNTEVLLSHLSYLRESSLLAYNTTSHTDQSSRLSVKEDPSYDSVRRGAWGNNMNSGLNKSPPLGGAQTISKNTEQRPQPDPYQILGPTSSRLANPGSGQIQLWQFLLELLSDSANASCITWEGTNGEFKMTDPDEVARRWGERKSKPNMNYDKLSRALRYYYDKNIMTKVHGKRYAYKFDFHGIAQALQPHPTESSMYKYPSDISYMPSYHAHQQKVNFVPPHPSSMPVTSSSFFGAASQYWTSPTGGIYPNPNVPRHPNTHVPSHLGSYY
Method in brief: (§1)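 Pools were built from human transcription factors expressed in yeast as GST fusions, captured on glutathione beads and DNA-barcoded, along with a tag-only sample. Incubation with 200 nmole of a 16-mer random double-stranded DNA library lasted 30 min at room temperature in Tris/NaCl/DTT/glycerol buffer, and was followed by washing, 0.1% formaldehyde crosslinking, proximity ligation, PCR amplification and Illumina NextSeq500 sequencing. Binding signal is the quotient of each hexamer's read frequency for a factor and its frequency for the tag-only sample.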

ELK1 = biological target: T2, ELK1 (Homo sapiens, UniProt P19419 1-428)
T2 sequence: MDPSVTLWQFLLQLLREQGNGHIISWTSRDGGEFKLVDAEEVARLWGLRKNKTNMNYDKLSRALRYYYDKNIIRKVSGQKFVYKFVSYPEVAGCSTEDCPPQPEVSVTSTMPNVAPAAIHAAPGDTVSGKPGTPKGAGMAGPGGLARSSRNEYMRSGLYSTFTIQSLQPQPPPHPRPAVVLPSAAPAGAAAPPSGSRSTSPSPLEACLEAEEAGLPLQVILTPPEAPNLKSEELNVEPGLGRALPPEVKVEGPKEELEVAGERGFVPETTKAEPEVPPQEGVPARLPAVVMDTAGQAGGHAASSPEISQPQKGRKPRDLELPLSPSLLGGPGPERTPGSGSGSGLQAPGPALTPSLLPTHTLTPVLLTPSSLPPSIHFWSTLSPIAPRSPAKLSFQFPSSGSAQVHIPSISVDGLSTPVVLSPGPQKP
Method in brief: as §1

GABPA = biological target: T3, GABPA (Homo sapiens, UniProt Q06546 1-454)
T3 sequence: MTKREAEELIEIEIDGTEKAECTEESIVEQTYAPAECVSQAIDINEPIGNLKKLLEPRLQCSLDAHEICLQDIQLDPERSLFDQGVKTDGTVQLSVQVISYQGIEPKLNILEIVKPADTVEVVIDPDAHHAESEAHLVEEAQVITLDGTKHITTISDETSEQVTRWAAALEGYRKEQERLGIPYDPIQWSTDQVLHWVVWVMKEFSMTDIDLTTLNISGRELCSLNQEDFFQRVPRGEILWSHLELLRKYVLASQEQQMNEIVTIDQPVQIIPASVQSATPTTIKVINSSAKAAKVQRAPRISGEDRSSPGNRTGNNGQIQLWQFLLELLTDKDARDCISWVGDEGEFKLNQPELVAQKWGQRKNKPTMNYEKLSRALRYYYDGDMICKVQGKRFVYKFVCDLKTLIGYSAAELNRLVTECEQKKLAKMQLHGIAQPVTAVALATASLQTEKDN
Method in brief: as §1

ERG = biological target: T4, ERG (Homo sapiens, UniProt P11308 1-479)
T4 sequence: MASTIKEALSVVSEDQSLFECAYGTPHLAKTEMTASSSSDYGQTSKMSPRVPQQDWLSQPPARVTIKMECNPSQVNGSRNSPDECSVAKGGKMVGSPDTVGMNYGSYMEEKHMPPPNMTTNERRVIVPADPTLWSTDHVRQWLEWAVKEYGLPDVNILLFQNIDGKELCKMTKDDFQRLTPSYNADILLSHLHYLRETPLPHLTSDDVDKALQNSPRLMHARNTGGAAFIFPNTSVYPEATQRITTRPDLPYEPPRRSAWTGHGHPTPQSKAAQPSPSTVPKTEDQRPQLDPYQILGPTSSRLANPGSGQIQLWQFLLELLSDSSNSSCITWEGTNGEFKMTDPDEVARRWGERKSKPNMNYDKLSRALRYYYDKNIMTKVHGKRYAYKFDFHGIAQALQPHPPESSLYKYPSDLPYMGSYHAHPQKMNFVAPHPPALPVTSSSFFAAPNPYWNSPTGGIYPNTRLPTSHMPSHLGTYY
Method in brief: as §1

ELF1 = ELF1 (Homo sapiens, UniProt P32519 1-619)
Method in brief: as §1

EHF = biological target: T5, EHF (Homo sapiens, UniProt Q9NZC4 1-300)
T5 sequence: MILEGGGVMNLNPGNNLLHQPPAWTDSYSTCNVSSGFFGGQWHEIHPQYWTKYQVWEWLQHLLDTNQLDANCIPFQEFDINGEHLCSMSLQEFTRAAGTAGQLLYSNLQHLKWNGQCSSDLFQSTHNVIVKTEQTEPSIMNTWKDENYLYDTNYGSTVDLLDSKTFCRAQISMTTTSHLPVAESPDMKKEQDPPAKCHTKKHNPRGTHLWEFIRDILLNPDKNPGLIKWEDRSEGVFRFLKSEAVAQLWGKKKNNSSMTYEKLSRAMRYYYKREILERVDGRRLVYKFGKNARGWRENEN
Method in brief: as §1

SPI1 = SPI1 (Homo sapiens, UniProt P17947 1-270)
Method in brief: as §1

SPIB = SPIB (Homo sapiens, UniProt Q01892 1-262)
Method in brief: as §1

ELK3 = biological target: T6, ELK3 (Homo sapiens, UniProt P41970 1-407)
T6 sequence: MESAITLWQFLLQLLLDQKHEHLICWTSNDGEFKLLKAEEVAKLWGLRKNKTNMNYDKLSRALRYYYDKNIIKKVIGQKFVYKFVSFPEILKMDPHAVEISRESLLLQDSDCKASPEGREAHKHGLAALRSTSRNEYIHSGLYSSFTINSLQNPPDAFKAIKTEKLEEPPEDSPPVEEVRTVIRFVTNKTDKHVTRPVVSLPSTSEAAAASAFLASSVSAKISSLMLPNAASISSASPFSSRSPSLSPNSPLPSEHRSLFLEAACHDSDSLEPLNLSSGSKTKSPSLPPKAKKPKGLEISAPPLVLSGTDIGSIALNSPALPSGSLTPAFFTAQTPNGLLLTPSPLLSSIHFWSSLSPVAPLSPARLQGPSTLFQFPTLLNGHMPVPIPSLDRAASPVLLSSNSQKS
Method in brief: as §1

Sequence of SPIB (Q01892 whole entry): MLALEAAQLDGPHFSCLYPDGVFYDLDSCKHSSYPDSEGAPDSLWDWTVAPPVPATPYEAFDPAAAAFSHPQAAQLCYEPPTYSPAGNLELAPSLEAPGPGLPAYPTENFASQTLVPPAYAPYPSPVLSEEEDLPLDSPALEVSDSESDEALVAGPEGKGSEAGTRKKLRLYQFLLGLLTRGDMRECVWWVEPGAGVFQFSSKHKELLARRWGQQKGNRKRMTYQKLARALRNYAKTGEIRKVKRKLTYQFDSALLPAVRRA
Sequence of ELF1 (P32519 whole entry): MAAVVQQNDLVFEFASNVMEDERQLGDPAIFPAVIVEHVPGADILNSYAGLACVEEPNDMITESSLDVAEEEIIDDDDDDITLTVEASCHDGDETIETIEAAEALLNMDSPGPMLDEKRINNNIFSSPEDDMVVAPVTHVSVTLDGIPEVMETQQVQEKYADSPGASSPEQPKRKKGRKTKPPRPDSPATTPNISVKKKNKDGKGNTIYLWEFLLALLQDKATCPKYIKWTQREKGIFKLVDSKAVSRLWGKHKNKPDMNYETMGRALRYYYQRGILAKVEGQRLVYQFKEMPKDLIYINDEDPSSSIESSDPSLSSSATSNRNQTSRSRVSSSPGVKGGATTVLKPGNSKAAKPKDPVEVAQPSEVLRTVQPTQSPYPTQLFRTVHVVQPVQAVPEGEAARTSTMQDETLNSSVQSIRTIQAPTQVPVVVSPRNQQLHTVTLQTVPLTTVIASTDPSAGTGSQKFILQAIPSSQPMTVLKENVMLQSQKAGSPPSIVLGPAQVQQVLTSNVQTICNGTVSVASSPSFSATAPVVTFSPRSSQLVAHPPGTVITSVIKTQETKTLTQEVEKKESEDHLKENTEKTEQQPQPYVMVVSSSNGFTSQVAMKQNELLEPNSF

Row | Sequence | binding signal (FLI1) | binding signal (ELK1) | binding signal (GABPA) | binding signal (ERG) | binding signal (ELF1) | binding signal (EHF) | binding signal (SPI1) | binding signal (SPIB) | binding signal (ELK3)
1 | TCGCCC | 1.34 fold enrichment (6-mer frequency, TF over GST control) | 1.4 fold enrichment (6-mer frequency, TF over GST control) | 1.3 fold enrichment (6-mer frequency, TF over GST control) | 1.27 fold enrichment (6-mer frequency, TF over GST control) | 1.31 fold enrichment (6-mer frequency, TF over GST control) | 1.27 fold enrichment (6-mer frequency, TF over GST control) | 1.29 fold enrichment (6-mer frequency, TF over GST control) | 1.25 fold enrichment (6-mer frequency, TF over GST control) | 1.27 fold enrichment (6-mer frequency, TF over GST control)
2 | TCCGAC | 1.42 fold enrichment (6-mer frequency, TF over GST control) | 1.47 fold enrichment (6-mer frequency, TF over GST control) | 1.32 fold enrichment (6-mer frequency, TF over GST control) | 1.46 fold enrichment (6-mer frequency, TF over GST control) | 1.42 fold enrichment (6-mer frequency, TF over GST control) | 1.46 fold enrichment (6-mer frequency, TF over GST control) | 1.37 fold enrichment (6-mer frequency, TF over GST control) | 1.46 fold enrichment (6-mer frequency, TF over GST control) | 1.56 fold enrichment (6-mer frequency, TF over GST control)
3 | CTTGCG | 1.44 fold enrichment (6-mer frequency, TF over GST control) | 1.42 fold enrichment (6-mer frequency, TF over GST control) | 1.32 fold enrichment (6-mer frequency, TF over GST control) | 1.35 fold enrichment (6-mer frequency, TF over GST control) | 1.39 fold enrichment (6-mer frequency, TF over GST control) | 1.41 fold enrichment (6-mer frequency, TF over GST control) | 1.34 fold enrichment (6-mer frequency, TF over GST control) | 1.4 fold enrichment (6-mer frequency, TF over GST control) | 1.44 fold enrichment (6-mer frequency, TF over GST control)
4 | GGTCTT | 1.14 fold enrichment (6-mer frequency, TF over GST control) | 1.11 fold enrichment (6-mer frequency, TF over GST control) | 1.14 fold enrichment (6-mer frequency, TF over GST control) | 1.09 fold enrichment (6-mer frequency, TF over GST control) | 1.19 fold enrichment (6-mer frequency, TF over GST control) | 1.1 fold enrichment (6-mer frequency, TF over GST control) | 1.18 fold enrichment (6-mer frequency, TF over GST control) | 1.23 fold enrichment (6-mer frequency, TF over GST control) | 1.15 fold enrichment (6-mer frequency, TF over GST control)
5 | TAAGAT | 1.17 fold enrichment (6-mer frequency, TF over GST control) | 1.26 fold enrichment (6-mer frequency, TF over GST control) | 1.19 fold enrichment (6-mer frequency, TF over GST control) | 1.21 fold enrichment (6-mer frequency, TF over GST control) | 1.24 fold enrichment (6-mer frequency, TF over GST control) | 1.3 fold enrichment (6-mer frequency, TF over GST control) | 1.21 fold enrichment (6-mer frequency, TF over GST control) | 1.31 fold enrichment (6-mer frequency, TF over GST control) | 1.2 fold enrichment (6-mer frequency, TF over GST control)
6 | ACTTTG | 1.27 fold enrichment (6-mer frequency, TF over GST control) | 1.29 fold enrichment (6-mer frequency, TF over GST control) | 1.12 fold enrichment (6-mer frequency, TF over GST control) | 1.19 fold enrichment (6-mer frequency, TF over GST control) | 1.26 fold enrichment (6-mer frequency, TF over GST control) | 1.19 fold enrichment (6-mer frequency, TF over GST control) | 1.2 fold enrichment (6-mer frequency, TF over GST control) | 1.16 fold enrichment (6-mer frequency, TF over GST control) | 1.07 fold enrichment (6-mer frequency, TF over GST control)
7 | GTTTCC | 2.66 fold enrichment (6-mer frequency, TF over GST control) | 2.9 fold enrichment (6-mer frequency, TF over GST control) | 2.56 fold enrichment (6-mer frequency, TF over GST control) | 3.43 fold enrichment (6-mer frequency, TF over GST control) | 2.58 fold enrichment (6-mer frequency, TF over GST control) | 2.77 fold enrichment (6-mer frequency, TF over GST control) | 2.67 fold enrichment (6-mer frequency, TF over GST control) | 2.84 fold enrichment (6-mer frequency, TF over GST control) | 2.9 fold enrichment (6-mer frequency, TF over GST control)
